# A number with no mark means an inactive call. The call rests on the fitted dose curve; in most records, active means well fitted curve in the direction sought with a large enough effect; inconclusive means small, poorly fitted or top-dose-only effect, or another doubt; inactive means no such curve, though single readings can be large; an effect the other way counts as inactive or inconclusive.
# Experiment: qHTS for inhibitors of adenylyl cyclases using a fission yeast platform: a pilot screen against the NCATS LOPAC library (AID 1347410);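 further: plate controls were DMSO vehicle for no effect and DPI positive control for full effect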
# Details: S. pombe CHP2027, fbp1-GFP fluorescence, 18 h, yeast expressing mammalian AC9 and human GNAS; series mostly up to 57.5 µM; activity, positive = inhibition (GFP gain): at the top concentration
# Summary of the method: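 Growth medium went into the plates first, then compounds were pinned (final up to 57 µM), then CHP2027 yeast were added. Plates were incubated overnight (18 h) at 30C in the dark, and GFP was measured by laser scanning cytometry.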
row,Compound,"activity, positive = inhibition (GFP gain) [%]"
1,c1ccc2c(c1)CCC[C@H]2Nc1nc2ccccc2[nH]1,-0.438
2,Cn1c(=O)c2[nH]c(-c3ccc(S(=O)(=O)O)cc3)nc2n(C)c1=O,0.0997
3,COc1cc2c(CCNC(C)=O)c[nH]c2cc1O,-0.438
4,C=CCN1CCc2c(cc(O)c(O)c2Cl)C(c2ccccc2)C1 (stereo unspecified),-0.438
5,NC(=O)CC[C@H](N)C(=O)O,-0.438
6,NC(N)=NC(N)=Nc1cccc(Cl)c1,-0.438
7,N[C@@H](Cc1ccc(F)cc1)C(=O)O,0.151
8,O=C(O)C1CCNCC1,-0.438
9,CC(=O)O[C@H]1CC2(C)[C@@H](C[C@@H](O)[C@H]3[C@@]4(C)CC[C@@H](O)[C@@H](C)[C@@H]4CC[C@@]32C)C1=C(CCC=C(C)C)C(=O)O (stereo partly specified),-0.438
10,CCCCCCC/C=C\CCCCCCCCC(=O)O,-0.438
11,N[C@H](C(=O)O)[C@H](Cc1ccccc1)C(=O)O,-0.438
12,Cn1cc(C(=O)OCC2CCN(CCNS(C)(=O)=O)CC2)c2ccccc21,-0.438
13,CCCCCCCCCC[Si](C)(C)CCC(=O)NC(Cc1ccc(C)cc1)c1ccccc1 (stereo unspecified),-0.438
14,Nc1ccc2c3c(cccc13)C(=O)NC2=O,-0.438
15,C[C@]12C=CC(=O)C=C1CC[C@@H]1C2=CC[C@]2(C)[C@@H](C(=O)CN3CCN(c4cc(N5CCCC5)nc(N5CCCC5)n4)CC3)CC[C@@H]12,-0.438
16,O=C(O)c1cc2cc(F)ccc2[nH]1,-0.438
17,NC(=O)c1ccccc1,-0.438
18,NC/C=C\C(=O)O,0.137
19,C=CC[C@H](N)C(=O)O,-0.438

row,Compound,"activity, positive = inhibition (GFP gain) [%]"
1,CCSC(=N)N,-0.438
2,CN1C2CCC1CC(OC(c1ccccc1)c1ccccc1)C2 (stereo unspecified),-0.438
3,CCCCC[C@H](CC(=O)NO)C(=O)N[C@H](C(=O)N1CCC[C@H]1CO)C(C)C,-0.438
4,Cc1nc(N=Nc2ccc(S(=O)(=O)O)cc2S(=O)(=O)O)c(COP(=O)(O)O)c(C=O)c1O,-0.438
5,CSC(N)=NCCC[C@H](N)C(=O)O,-0.438
6,c1ccc(C(NCCNC(c2ccccc2)c2ccccc2)c2ccccc2)cc1,0.165
7,CSC(=N)N,-0.438
8,Fc1ccc(CN(C2=NCCN2)c2c(Cl)cccc2Cl)cc1,3.74
9,CCN1C(=O)C=CC1=O,0.188
10,NC1(C(=O)O)CCCCC1,-0.438
11,NCC(O)c1ccc(O)c(O)c1 (stereo unspecified),-0.438
12,CCCCCCCCCCCCCCSCC(=O)O,-0.438
13,C=C(C)C1CC=C(C(=O)O)CC1 (stereo unspecified),-0.438
14,N=C(N)c1ccccc1,-0.438
15,O=C(OCCN1CCOCC1)C1(c2ccccc2)CCCCC1,-0.438
16,C[N+](C)(C)CC=O,-0.438
17,CC(C)C[C@H](NC(=O)[C@H](O)[C@H](N)Cc1ccccc1)C(=O)O,0.0951
18,COC(=O)[C@H](NC(=O)c1cc(-c2ccccc2)nc2ccccc12)c1ccccc1,0.146
19,NS(=O)(=O)c1cccc2c1c([N+](=O)[O-])cc1nc(O)c(O)nc12,-0.438

# Experiment: Validation qHTS assay for inhibitors of Activation Induced Cytidine Deaminase (AID): UDG Counterscreen signal (AID 1347427); further: 0% is about no effect
# Details: biochemical UDG counterscreen, fluorescence signal; series mostly up to 115 µM; activity, negative = inhibition: at the top concentration
# Summary of the method: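 Counterscreen read of UDG activity (2 U/mL, 4/3x) in the FRET deamination format with AID (1 uM, 4/3x), DJC20/DJC23 substrates (250 nM, 4x), 4 h at room temperature. NaOH stop, fluorescence at 560 ex/665 em.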
row,Compound,"activity, negative = inhibition [%]"
1,c1ccc2c(c1)CCC[C@H]2Nc1nc2ccccc2[nH]1,-1.13
2,Cn1c(=O)c2[nH]c(-c3ccc(S(=O)(=O)O)cc3)nc2n(C)c1=O,10.5
3,COc1cc2c(CCNC(C)=O)c[nH]c2cc1O,6.67
4,C=CCN1CCc2c(cc(O)c(O)c2Cl)C(c2ccccc2)C1 (stereo unspecified),-4.33
5,NC(=O)CC[C@H](N)C(=O)O,3
6,NC(N)=NC(N)=Nc1cccc(Cl)c1,9.83
7,N[C@@H](Cc1ccc(F)cc1)C(=O)O,1.75
8,O=C(O)C1CCNCC1,5.59
9,CC(=O)O[C@H]1CC2(C)[C@@H](C[C@@H](O)[C@H]3[C@@]4(C)CC[C@@H](O)[C@@H](C)[C@@H]4CC[C@@]32C)C1=C(CCC=C(C)C)C(=O)O (stereo partly specified),3.42
10,CCCCCCC/C=C\CCCCCCCCC(=O)O,-1.17
11,N[C@H](C(=O)O)[C@H](Cc1ccccc1)C(=O)O,3.88
12,Cn1cc(C(=O)OCC2CCN(CCNS(C)(=O)=O)CC2)c2ccccc21,11
13,CCCCCCCCCC[Si](C)(C)CCC(=O)NC(Cc1ccc(C)cc1)c1ccccc1 (stereo unspecified),12.4
14,Nc1ccc2c3c(cccc13)C(=O)NC2=O,3.97
15,C[C@]12C=CC(=O)C=C1CC[C@@H]1C2=CC[C@]2(C)[C@@H](C(=O)CN3CCN(c4cc(N5CCCC5)nc(N5CCCC5)n4)CC3)CC[C@@H]12,-15.1
16,O=C(O)c1cc2cc(F)ccc2[nH]1,-0.653
17,NC(=O)c1ccccc1,-1.45
18,NC/C=C\C(=O)O,8.61
19,C=CC[C@H](N)C(=O)O,5.05

row,Compound,"activity, negative = inhibition [%]"
1,CCSC(=N)N,8.03
2,CN1C2CCC1CC(OC(c1ccccc1)c1ccccc1)C2 (stereo unspecified),9.6
3,CCCCC[C@H](CC(=O)NO)C(=O)N[C@H](C(=O)N1CCC[C@H]1CO)C(C)C,18.2
4,Cc1nc(N=Nc2ccc(S(=O)(=O)O)cc2S(=O)(=O)O)c(COP(=O)(O)O)c(C=O)c1O,4.82
5,CSC(N)=NCCC[C@H](N)C(=O)O,4.42
6,c1ccc(C(NCCNC(c2ccccc2)c2ccccc2)c2ccccc2)cc1,-2.99
7,CSC(=N)N,9.51
8,Fc1ccc(CN(C2=NCCN2)c2c(Cl)cccc2Cl)cc1,1.44
9,CCN1C(=O)C=CC1=O,7.32
10,NC1(C(=O)O)CCCCC1,13.3
11,NCC(O)c1ccc(O)c(O)c1 (stereo unspecified),4.53
12,CCCCCCCCCCCCCCSCC(=O)O,9.47
13,C=C(C)C1CC=C(C(=O)O)CC1 (stereo unspecified),6.5
14,N=C(N)c1ccccc1,8.1
15,O=C(OCCN1CCOCC1)C1(c2ccccc2)CCCCC1,12
16,C[N+](C)(C)CC=O,13.5
17,CC(C)C[C@H](NC(=O)[C@H](O)[C@H](N)Cc1ccccc1)C(=O)O,4.47
18,COC(=O)[C@H](NC(=O)c1cc(-c2ccccc2)nc2ccccc12)c1ccccc1,9.52
19,NS(=O)(=O)c1cccc2c1c([N+](=O)[O-])cc1nc(O)c(O)nc12,6.35

# — PubChem BioAssay (NCATS)
